Compounds without any hit were thinned out: in the full panel of roughly 79,000, 15% have a hit. The source made the active and inactive calls. Rule as the data show it: active = growth inhibition above about 70%; inactive = the rest.
How the values were obtained:
[1] = NCI Yeast Anticancer Drug Screen. Data for the rad52 strain (AID 147);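 also: 0% = growth of vehicle-treated control cultures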; conditions: S. cerevisiae rad52 mutant growth inhibition, stronger effect = higher value
Summary of the method: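 Read-out: growth inhibition versus vehicle-treated controls. Cells were a DNA repair-deficient yeast strain treated with compounds.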

[2] = NCI Yeast Anticancer Drug Screen. Data for the wt1 strain (AID 149);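 also: 0% = growth of vehicle-treated wt1 cultures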; conditions: S. cerevisiae wt1 strain (SPY 50644) growth inhibition, stronger effect = higher value
Summary of the method: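 Growth inhibition read against vehicle controls after compound exposure of the wt1 yeast strain.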

[3] = NCI Yeast Anticancer Drug Screen. Data for the mgt1 strain (AID 153); conditions: S. cerevisiae mgt1 mutant growth inhibition, stronger effect = higher value
Summary of the method: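 mgt1 yeast grown with test compound; read-out is growth inhibition versus vehicle-treated cultures.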

[4] = NCI Yeast Anticancer Drug Screen. Data for the rad50 strain (AID 155);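 also: 0% = growth of vehicle-only cultures of the same strain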; conditions: S. cerevisiae rad50 strain growth inhibition, stronger effect = higher value
Summary of the method: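 Readout: growth inhibition relative to vehicle-treated cultures. Compound exposure was carried out in a genetically defined yeast strain deficient in DNA damage repair.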

[5] = NCI Yeast Anticancer Drug Screen. Data for the mec2-1 strain (AID 157); conditions: S. cerevisiae mec2-1 strain, stronger effect = higher value
Summary of the method: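 Yeast mec2-1 mutant treated with compound. Readout: growth inhibition vs vehicle controls.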

[6] = NCI Yeast Anticancer Drug Screen. Data for the rad14 strain (AID 159);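 also: 0% = growth of vehicle-treated control cultures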; conditions: S. cerevisiae rad14 strain growth inhibition, stronger effect = higher value
Summary of the method: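 Growth inhibition vs vehicle controls; genetically altered yeast strain (DNA damage repair defect) treated with test compounds.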

[7] = NCI Yeast Anticancer Drug Screen. Data for the sgs1 mgt1 strain (AID 161);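 also: 0% = growth of cultures given vehicle only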; conditions: S. cerevisiae sgs1 mgt1 strain, stronger effect = higher value
Summary of the method: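 Genetically altered yeast, compound exposure, growth inhibition relative to vehicle.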

[8] = NCI Yeast Anticancer Drug Screen. Data for the CLN2oe strain (AID 163);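 also: 0% = growth of vehicle-only control cultures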; conditions: S. cerevisiae CLN2oe strain, stronger effect = higher value
Summary of the method: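 Read-out: yeast growth inhibition, expressed relative to vehicle-only controls. The strain bears an engineered cell-cycle alteration.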

[9] = NCI Yeast Anticancer Drug Screen. Data for the cln2 rad14 strain (AID 165);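 also: 0% = growth equal to vehicle treated cultures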; conditions: S. cerevisiae cln2 rad14 strain, stronger effect = higher value
Summary of the method: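 cln2 rad14 yeast strain; compound exposure; growth inhibition read vs vehicle controls.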

[10] = NCI Yeast Anticancer Drug Screen. Data for the bub3 strain (AID 167); conditions: S. cerevisiae bub3 mutant strain, stronger effect = higher value
Summary of the method: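 Readout: yeast growth inhibition, expressed relative to vehicle-only wells. The test organism is a mutant strain from a panel with lesions in DNA repair or checkpoint genes.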

[11] = NCI Yeast Anticancer Drug Screen. Data for the wt2 strain (AID 169);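 also: 0% = growth of vehicle-treated yeast cultures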; conditions: S. cerevisiae wt2 strain growth inhibition, stronger effect = higher value
Summary of the method: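 Read-out: growth inhibition versus vehicle-treated control cultures after compound exposure of the yeast strain.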

[12] = NCI Yeast Anticancer Drug Screen. Data for the mlh1 strain (AID 171);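 also: 0% = growth of vehicle-treated control cultures of the same strain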; conditions: S. cerevisiae mlh1 strain growth inhibition, stronger effect = higher value
Summary of the method: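 Read-out: growth inhibition versus vehicle controls. Strain: engineered yeast with a defined DNA repair or cell cycle defect, compound-treated.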

[13] = NCI Yeast Anticancer Drug Screen. Data for the mlh1 rad18 strain (AID 175); conditions: S. cerevisiae mlh1 rad18 strain growth inhibition, stronger effect = higher value
Summary of the method: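 Yeast w/ defined DNA-repair lesions; compound exposure; growth vs vehicle controls → % inhibition.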

[14] = NCI Yeast Anticancer Drug Screen. Data for the rad18 strain (AID 177); conditions: S. cerevisiae rad18 mutant growth inhibition, stronger effect = higher value
Summary of the method: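 Readout: growth inhibition vs vehicle controls. Cells: genetically altered yeast strain, DNA repair defect.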

[15] = NCI Yeast Anticancer Drug Screen. Data for the sgs1 strain (AID 173);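 also: 0% = growth of vehicle-only control cultures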; conditions: S. cerevisiae sgs1 mutant, stronger effect = higher value
Summary of the method: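 Read-out: yeast growth inhibition relative to vehicle controls, following compound exposure of a strain with a defined DNA repair/cell cycle alteration.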

[16] = at 5.0 µM (retest, dose inferred, filed as 0.5)
[17] = at 50.0 µM (retest, dose inferred, filed as 5.0)

Measured: growth inhibition

COc1ccc(N=c2cc(-c3ccccc3)oc3ccccc23)cc1
inactive: [1]; at 1.2 µM 1% | [1]; at 3.7 µM 2% | [1]; at 11.0 µM 1% | [1]; at 33.0 µM -1% | [1]; at 100.0 µM -3% | [2]; at 1.2 µM 0% | [2]; at 3.7 µM 1% | [2]; at 11.0 µM 2% | [2]; at 33.0 µM 1% | [2]; at 100.0 µM -6% | [3]; at 1.2 µM 0% | [3]; at 3.7 µM 1% | [3]; at 11.0 µM -2% | [3]; at 33.0 µM 13% | [3]; at 100.0 µM -6% | [4]; at 1.2 µM 0% | [4]; at 3.7 µM 0% | [4]; [16] 11% | [4]; at 11.0 µM 1% | [4]; at 33.0 µM 0% | [4]; [17] 3% | [4]; at 50.0 µM 57.5% | [4]; at 100.0 µM -4% | [5]; at 1.2 µM -3% | [5]; at 3.7 µM -2% | [5]; [16] -4% | [5]; at 11.0 µM -3% | [5]; at 33.0 µM -4% | [5]; [17] 6% | [5]; at 50.0 µM 27.6% | [5]; at 100.0 µM -7% | [6]; at 1.2 µM -3% | [6]; at 3.7 µM -3% | [6]; at 11.0 µM 0% | [6]; at 33.0 µM -2% | [6]; at 100.0 µM -5% | [7]; [16] 1% | [7]; [17] 17% | [8]; at 1.2 µM -6% | [8]; at 3.7 µM -1% | [8]; at 11.0 µM -6% | [8]; at 33.0 µM -8% | [8]; at 100.0 µM -10% | [9]; [16] -7% | [9]; [17] -1% | [9]; at 50.0 µM 3.85% | [10]; at 1.2 µM -3% | [10]; at 3.7 µM -6% | [10]; [16] -1% | [10]; at 11.0 µM -1% | [10]; at 33.0 µM -4% | [10]; [17] -85% | [10]; at 100.0 µM -1% | [11]; at 1.2 µM 0% | [11]; at 3.7 µM -2% | [11]; at 11.0 µM -1% | [11]; at 33.0 µM -3% | [11]; at 100.0 µM -6% | [12]; at 1.2 µM 0% | [12]; at 3.7 µM -1% | [12]; at 11.0 µM -1% | [12]; at 33.0 µM -4% | [12]; at 100.0 µM -5% | [13]; [16] -2% | [13]; [17] 26% | [14]; at 1.2 µM -2% | [14]; at 3.7 µM 0% | [14]; at 11.0 µM -1% | [14]; at 33.0 µM -6% | [14]; at 100.0 µM -8%
active: [7]; at 50.0 µM 87.1% | [10]; at 50.0 µM 95.5% | [13]; at 50.0 µM 76.2%

CCCCN(CCC#N)c1ccc(/C=C/c2ccnc3ccccc23)cc1
active: [1]; at 100.0 µM 79% | [2]; at 100.0 µM 85% | [3]; at 100.0 µM 76% | [4]; at 100.0 µM 72% | [5]; [17] 80% | [5]; at 100.0 µM 80% | [7]; [17] 77% | [10]; [17] 73% | [11]; at 100.0 µM 83% | [12]; at 100.0 µM 76% | [15]; at 33.0 µM 73% | [15]; at 100.0 µM 84% | [13]; [17] 74% | [14]; at 100.0 µM 77%
inactive: [1]; at 1.2 µM -6% | [1]; at 3.7 µM -9% | [1]; at 11.0 µM -9% | [1]; at 33.0 µM 63% | [2]; at 1.2 µM -6% | [2]; at 3.7 µM -10% | [2]; at 11.0 µM -13% | [2]; at 33.0 µM 66% | [3]; at 1.2 µM -6% | [3]; at 3.7 µM -9% | [3]; at 11.0 µM 0% | [3]; at 33.0 µM 62% | [4]; at 1.2 µM -4% | [4]; at 3.7 µM -7% | [4]; [16] 36% | [4]; at 11.0 µM -6% | [4]; at 33.0 µM 46% | [4]; [17] 30% | [4]; at 50.0 µM -15.1% | [5]; at 1.2 µM -9% | [5]; at 3.7 µM -10% | [5]; [16] 4% | [5]; at 11.0 µM -9% | [5]; at 33.0 µM 45% | [5]; at 50.0 µM -6.1% | [6]; at 1.2 µM -8% | [6]; at 3.7 µM -10% | [6]; at 11.0 µM -5% | [6]; at 33.0 µM -1% | [6]; at 100.0 µM 56% | [7]; [16] -11% | [7]; at 50.0 µM 14.9% | [8]; at 1.2 µM -8% | [8]; at 3.7 µM -14% | [8]; at 11.0 µM -22% | [8]; at 33.0 µM -23% | [8]; at 100.0 µM 22% | [9]; [16] 2% | [9]; [17] 12% | [9]; at 50.0 µM -9.8% | [10]; at 1.2 µM -7% | [10]; at 3.7 µM -14% | [10]; [16] -7% | [10]; at 11.0 µM -13% | [10]; at 33.0 µM -3% | [10]; at 50.0 µM -8.45% | [10]; at 100.0 µM 53% | [11]; at 1.2 µM -9% | [11]; at 3.7 µM -12% | [11]; at 11.0 µM -1% | [11]; at 33.0 µM 69% | [12]; at 1.2 µM -3% | [12]; at 3.7 µM -6% | [12]; at 11.0 µM 10% | [12]; at 33.0 µM 55% | [15]; at 1.2 µM -4% | [15]; at 3.7 µM -5% | [15]; at 11.0 µM 17% | [13]; [16] 16% | [13]; at 50.0 µM 11.7% | [14]; at 1.2 µM -3% | [14]; at 3.7 µM -3% | [14]; at 11.0 µM 1% | [14]; at 33.0 µM 32%

Source: PubChem BioAssay (NCI)
